# Experimental data from PubChem BioAssay AID743150 (Broad Institute, 2013).
# Potency and affinity values are given separately. The source made the active and inactive calls. No rule for the calls is given here.
# Assay: OVCAR4 cell viability loss – plate reader, dry powder, SA11, cytotoxicity control for PAX8 inhibitor project, dose response (AID 743150)
# Conditions: series mostly up to 35 µM; activity change, negative = cytotoxicity: at the top concentration
row,Structure (SMILES),"activity change, negative = cytotoxicity"
1,N#C[C@@H]1[C@@H](c2ccc(-c3cccc(F)c3)cc2)[C@H](CO)N1C(=O)NC1CCCC1,7.32% (inactive)
2,C[C@@H]1CN([C@H](C)CO)C(=O)CCCn2nncc2CO[C@H]1CN(C)Cc1ccc(Oc2ccccc2)cc1,13.8% (inactive)
3,C[C@H](CO)N1C[C@H](C)[C@@H](CN(C)Cc2ccc(-c3ccccc3)cc2)Oc2ccc(NC(=O)C3CC3)cc2CC1=O,21.6% (inactive)
4,N#C[C@@H]1[C@@H](c2ccc(-c3ccccc3F)cc2)[C@@H](CO)N1C(=O)C1CCC1,3.27% (inactive)
5,C[C@H]1CN([C@@H](C)CO)C(=O)Cc2cc(NC(=O)NC3CCCCC3)ccc2O[C@@H]1CN(C)Cc1ccc(-c2ccccc2)cc1,0.265% (inactive)
6,CCCC#Cc1ccc([C@@H]2[C@H](C#N)N(S(=O)(=O)c3cccc(F)c3)[C@H]2CO)cc1,-6.39% (inactive)
7,COc1ccccc1C#Cc1ccc([C@H]2[C@@H](CO)N(C(=O)C3CCCC3)[C@H]2C#N)cc1,-21.2% (inactive)
8,CCCn1c(C)cc(C(=O)CN2C(=O)c3ccccc3S2(=O)=O)c1C,-1.32% [at 50 µM] (inactive)
9,O=C1/C(=C/c2cccc(Br)c2)SC(=S)N1CCC(=O)N(CCO)c1ccccc1,18.2% [at 50 µM] (inactive)
10,N#C[C@@H]1[C@@H](c2ccc(C#Cc3ccccc3F)cc2)[C@H](CO)N1C(=O)C1CCCCC1,5.8% (inactive)
11,N#C[C@H]1[C@H](c2ccc(C#CC3CCCC3)cc2)[C@@H](CO)N1C(=O)Nc1ccc(F)cc1,-23.7% (inactive)
12,C[C@@H]1CN([C@@H](C)CO)S(=O)(=O)c2ccc(C#Cc3ccncc3)cc2O[C@H]1CN(C)C(=O)Nc1ccc2c(c1)OCO2,-32.7% (inactive)
13,C[C@H](CO)N1C[C@H](C)[C@@H](CN(C)Cc2ccc(C(F)(F)F)cc2)OCCCC[C@H](C)Oc2ccc(NS(=O)(=O)c3ccc(F)cc3)cc2C1=O,4.54% (inactive)
14,COc1ccc(S(=O)(=O)N2CCCCN3[C@H](CO)[C@H](c4ccc(C#CC(C)C)cc4)[C@H]3C2)cc1,12.5% (inactive)
15,O=C(N1CCCCC1)[C@@]1(CCS(=O)(=O)c2ccccc2)N=C(c2ccc(OCCCO)cc2)O[C@H]1c1ccccc1,1.84% [at 50 µM] (inactive)
16,N#C[C@H]1[C@@H](c2ccc(C3=CCCC3)cc2)[C@@H](CO)N1C(=O)NC1CCCCC1,-6.6% (inactive)

row,Structure (SMILES),"activity change, negative = cytotoxicity"
1,C[C@@H]1CN([C@@H](C)CO)S(=O)(=O)c2ccc(C#C[C@@H](C)O)cc2O[C@H]1CN(C)Cc1ccc(-c2ccccc2)cc1,16.7% (inactive)
2,O=C1/C(=C/c2ccccc2)SC(=S)N1CC(=O)N1CCCCC1c1cccnc1 (stereo unspecified),26.6% [at 50 µM] (inactive)
3,Cc1ccc(S(=O)(=O)Nc2ccc3c(c2)nc(CCN2CCCC2)n3C)cc1,-9.44% [at 50 µM] (inactive)
4,CC(=O)N1CCOc2ccc(S(=O)(=O)N3CCN(c4cccc(C(F)(F)F)c4)CC3)cc21,-18% [at 50 µM] (inactive)
5,O=C(Nc1ccc(OCC(F)(F)C(F)F)c(C(F)(F)F)c1)c1ccccc1O,-26.7% [at 50 µM] (inactive)
6,N#C[C@H]1N[C@H](CO)[C@@H]1c1ccc(C#Cc2ccccc2F)cc1,-6.58% (inactive)
7,COc1cccc(C#Cc2ccc([C@H]3[C@@H](CO)N(C(=O)c4ccccn4)[C@H]3C#N)cc2)c1,0.618% (inactive)
8,CC(C)c1cc(C(=O)OCC(=O)N2CCN(C(=O)c3ccco3)CC2)c(O)c(C(C)C)c1,30.7% [at 50 µM] (inactive)
9,C[C@H](CO)N1C[C@H](C)[C@@H](CN(C)Cc2ccc(C(F)(F)F)cc2)Oc2ccc(NS(=O)(=O)c3ccc(Cl)cc3)cc2CC1=O,-35.6% (inactive)
10,O=C(/C=C/c1ccccc1)Nc1cccc(C(=O)O)c1,-28.6% [at 50 µM] (inactive)
11,O=C(NCCc1ccccc1)c1ccc2c(c1)OCCCO2,-11.5% [at 50 µM] (inactive)
12,O=C(C[C@@H]1C[C@H]2c3cc(NS(=O)(=O)c4ccc(F)cc4)ccc3O[C@H]2[C@H](CO)O1)NCc1ccc(Cl)cc1,-45.6% (inactive)
13,CC1(C)CC(=O)c2sc(NC(=O)CCS(=O)(=O)c3ccccc3)nc2C1,-33.8% [at 50 µM] (inactive)
14,COc1ccccc1C#Cc1ccc([C@@H]2[C@@H](C#N)N(C(=O)C3CCCCC3)[C@H]2CO)cc1,9.35% (inactive)
15,CCCC#Cc1ccc([C@H]2[C@@H](C#N)N(C(=O)C3CCCCC3)[C@H]2CO)cc1,-7.16% (inactive)
